According to PubChem BioAssay (Tox21):
The source made the active and inactive calls. Unless noted, the call rests on the fitted dose curve; in most records, active means well fitted curve in the direction sought with a large enough effect in the repeat runs; inconclusive means weak or mixed curves; inactive means no such curve, though single readings can be large; an effect the other way counts as inactive or inconclusive.

Tests used:
[1] = qHTS assay to identify small molecule antagonists of the thyroid receptor (TR) signaling pathway - cell viability counter screen (AID 743064); further: nearly all actives have a fitted effect of over 50% in size
Summary of the method: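 GH3.TRE-Luc rat pituitary cells carrying a TRE-luciferase reporter were treated with compound plus 1 nM T3 (final) for 23.5 h at 37 °C. Viability was then read in the same wells by CellTiter-Fluor fluorescence after a further 30 min.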

[2] = qHTS assay to identify small molecule antagonists of the thyroid receptor (TR) signaling pathway (AID 743065); further: nearly all actives have a fitted effect of over 55% in size; further: potency means the concentration at half of the fitted maximal effect
Summary of the method: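 GH3.TRE-Luc rat pituitary cells carrying two TR response elements driving luciferase were plated for 4 h, given compound plus 1 nM T3 (final), and incubated 23.5 h at 37 C. ONE-Glo luminescence measured reporter inhibition; CellTiter-Fluor fluorescence tracked cytotoxicity.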

[3] = test system: thyroid hormone receptor (rat, GH3 cells); experiment: qHTS assay to identify small molecule agonists of the thyroid receptor (TR) signaling pathway (AID 743066; calls by dose curve)
[4] = biological target: Estrogen receptor (Homo sapiens) (UniProt P03372); experiment: qHTS assay to identify small molecule antagonists of the estrogen receptor alpha (ER-alpha) signaling pathway (AID 743069; active means well fitted curve in the direction sought with a large enough effect in the signal ratio in the repeat runs, not every such curve was filed as active; inconclusive means weak or mixed curves, or effect the other way; inactive means no such curve, though single readings can be large or run the other way; the % refers to the signal ratio)
Summary of the method: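 A 17beta-estradiol challenge was applied right after compound transfer to ER-alpha-UAS-bla HEK293 cells previously kept in charcoal-stripped serum. Plates stood 18 hr at 37C and 5% CO2; fluorescence was read following 2 hr FRET substrate loading at room temperature.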

[5] = qHTS assay to identify small molecule antagonists of the estrogen receptor alpha (ER-alpha) signaling pathway - cell viability counter screen (AID 743074; calls by dose curve;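 further: HEK293 cells carrying ER-alpha-UAS-bla reporter stimulated with 17beta-estradiol; nearly all actives have a fitted effect of over 45% in size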)
[6] = biological target: Estrogen receptor (Homo sapiens) (UniProt P03372); experiment: qHTS assay to identify small molecule agonists of the estrogen receptor alpha (ER-alpha) signaling pathway (AID 743075; calls by dose curve;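 further: HEK293 GripTite cells with ER-alpha and UAS-driven beta-lactamase reporter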; further: potency means the concentration at half of the fitted maximal effect)
[7] = biological target: Estrogen receptor (Homo sapiens) (UniProt P03372); experiment: qHTS assay to identify small molecule agonists of the estrogen receptor alpha (ER-alpha) signaling pathway using the BG1 cell line (AID 743079); conditions: BG1Luc4E2 cells, ERE-luciferase agonist, 22 h; activation: at 70.3 µM (top of the series); further: nearly all actives have a fitted effect of over 20% in size; further: potency means the concentration at half of the fitted maximal effect
[8] = qHTS assay to identify small molecule antagonists of the estrogen receptor alpha (ER-alpha) signaling pathway using the BG1 cell line (AID 743080; calls by dose curve;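 further: BG1 cells stimulated with 17beta-estradiol alongside compound; nearly all actives have a fitted effect of over 25% in size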)
Summary of the method: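 Quantitative HTS on the Tox21 10K library: BG1 cells with endogenous ER-alpha and ERE-luciferase reporter, 17beta-estradiol stimulation, 21.5 h compound exposure, luminescence endpoint with parallel fluorescence cytotoxicity counter-read.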

[9] = qHTS assay to identify small molecule antagonists of the estrogen receptor alpha (ER-alpha) signaling pathway using the BG1 cell line - cell viability counter screen (AID 743081);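 further: compound given together with 17beta-estradiol as the ER stimulus; nearly all actives have a fitted effect of over 45% in size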
Aromatase (Homo sapiens) = Aromatase (Homo sapiens) (UniProt P11511); experiment: qHTS assay to identify aromatase inhibitors (AID 743083); further: nearly all actives have a fitted effect of over 55% in size
[10] = qHTS assay to identify aromatase inhibitors - cell viability counter screen (AID 743084);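 further: cells stimulated with testosterone during compound exposure; nearly all actives have a fitted effect of over 55% in size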
[11] = qHTS assay to identify small molecule that activate the aryl hydrocarbon receptor (AhR) signaling pathway - cell viability counter screen (AID 743086);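 further: HepG2 liver cells carrying the AhR DRE luciferase reporter; nearly all actives have a fitted effect of over 45% in size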
Summary of the method: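 HepG2-AhR-luc (HG2L7.5c1) cells, 4000/well, were preincubated 5 h at 37C, exposed to compound in qHTS format for 24 hr at 37C, then given CellTiter-Fluor for 30 min; viability was read as fluorescence in the reporter wells.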

[12] = biological target: Peroxisome proliferator-activated receptor gamma (Homo sapiens) (UniProt P37231); experiment: qHTS assay to identify small molecule agonists of the peroxisome proliferator-activated receptor gamma (PPARg) signaling pathway (AID 743094; active means well fitted activation curve with a large enough effect in the signal ratio in the repeat runs, not every such curve was filed as active; inconclusive means weak or mixed curves, or effect the other way; inactive means no such curve, though single readings can be large or run the other way; the % refers to the signal ratio)
Summary of the method: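 Agonism was assessed in a beta-lactamase reporter system, HEK293H cells with a stably integrated UAS-bla construct under PPARg control; the 17 h treatment at 37C preceded a 1 h room-temperature FRET substrate read.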

[13] = biological target: Peroxisome proliferator-activated receptor gamma (Homo sapiens) (UniProt P37231); experiment: qHTS assay to identify small molecule antagonists of the peroxisome proliferator-activated receptor gamma (PPARg) signaling pathway (AID 743191; calls by dose curve; further: nearly all actives have a fitted effect of over 30% in size)
Summary of the method: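 GeneBLAzer PPARg UAS-bla HEK293H cells carrying a UAS-driven beta-lactamase reporter were plated at 3000 cells/well, preincubated 5 h at 37C, then given compound for 17 h at 37C; LiveBLAzer B/G FRET substrate was read after 1 h at room temperature.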

[14] = qHTS assay to identify small molecule antagonists of the peroxisome proliferator-activated receptor gamma (PPARg) signaling pathway - cell viability counter screen (AID 743194); further: nearly all actives have a fitted effect of over 55% in size
Summary of the method: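 PPARg-UAS-bla HEK293H cells were plated, rested 5 h at 37 C, then treated with compounds plus rosiglitazone (50 nM final) for 17 h at 37 C; viability was then read by CellTiter-Glo luminescence after 30 min at room temperature.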

[15] = qHTS assay for small molecule agonists of the antioxidant response element (ARE) signaling pathway (AID 743202; active means well fitted activation curve with a large enough effect in the signal ratio in the repeat runs, not every such curve was filed as active; inconclusive means weak or mixed curves, or effect the other way; inactive means no such curve, though single readings can be large or run the other way; the % refers to the signal ratio)
Summary of the method: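 Following a 16 h, 37 C exposure of reporter HepG2 cells (ARE-driven beta-lactamase, 2,000 cells/well) to compounds, FRET substrate was applied for 2 h at room temperature and fluorescence intensity recorded.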

[16] = qHTS assay for small molecule agonists of the antioxidant response element (ARE) signaling pathway - cell viability counter screen (AID 743203; calls by dose curve; further: nearly all actives have a fitted effect of over 55% in size)
Summary of the method: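 ATP content via CellTiter-Glo luminescence served as the viability measure. Cells: ARE-bla HepG2, 2,000 per well. Exposure: 16 hrs, 37C/5% CO2.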

[17] = qHTS assay for small molecule activators of the heat shock response signaling pathway (AID 743210; active means well fitted activation curve with a large enough effect in the signal ratio in the repeat runs, with a control signal flat, not every such curve was filed as active; inconclusive means weak or mixed curves; the % refers to the signal ratio)
Summary of the method: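 Heat shock element–beta-lactamase HeLa reporter cells; qHTS with compounds for 5 h at 37 C; detection by FRET substrate fluorescence after 2.5 h at RT.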

[18] = biological target: Aryl hydrocarbon receptor (Homo sapiens) (UniProt P35869); experiment: qHTS assay to identify small molecule that activate the aryl hydrocarbon receptor (AhR) signaling pathway (AID 743085); further: nearly all actives have a fitted effect of over 15% in size; further: potency means the concentration at half of the fitted maximal effect;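 on activation: HG2L7.5c1 human HepG2 liver cells with stably integrated DRE-driven firefly reporter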
Summary of the method: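 HepG2 cells (HG2L7.5c1) stably carrying a firefly luciferase reporter driven by 20 dioxin responsive elements were exposed to compound for 24 h at 37C after a 5 h settling period; luminescence rise (ONE-Glo) indicated activation.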

[19] = qHTS assay for small molecule activators of the heat shock response signaling pathway - cell viability counter screen (AID 743209); further: nearly all actives have a fitted effect of over 50% in size
Summary of the method: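 Compounds dissolved in DMSO were added to overnight-plated HSE-bla HeLa cells and left 5 h at 37 C. Cell viability was quantified by luminescence using CellTiter-Glo.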
On the % scale 0 is the no-effect control and ±100 the full control effect.

Sequence of Aromatase (Homo sapiens) (P11511 whole entry, looked up): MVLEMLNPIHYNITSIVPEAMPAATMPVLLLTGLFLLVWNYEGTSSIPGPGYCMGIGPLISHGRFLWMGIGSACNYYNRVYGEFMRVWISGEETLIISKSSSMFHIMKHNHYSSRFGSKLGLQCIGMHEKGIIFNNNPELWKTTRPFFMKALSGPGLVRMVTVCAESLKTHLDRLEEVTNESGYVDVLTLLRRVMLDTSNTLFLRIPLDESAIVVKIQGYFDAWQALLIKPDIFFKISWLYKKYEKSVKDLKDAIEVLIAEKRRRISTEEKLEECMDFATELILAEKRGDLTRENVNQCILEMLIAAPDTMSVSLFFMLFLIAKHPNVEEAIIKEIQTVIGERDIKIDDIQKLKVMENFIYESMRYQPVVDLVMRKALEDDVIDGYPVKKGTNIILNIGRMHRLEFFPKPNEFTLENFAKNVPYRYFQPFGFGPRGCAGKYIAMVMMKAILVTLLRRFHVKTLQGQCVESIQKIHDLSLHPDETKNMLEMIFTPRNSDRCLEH
Sequence of Aryl hydrocarbon receptor (Homo sapiens) (P35869 whole entry, looked up): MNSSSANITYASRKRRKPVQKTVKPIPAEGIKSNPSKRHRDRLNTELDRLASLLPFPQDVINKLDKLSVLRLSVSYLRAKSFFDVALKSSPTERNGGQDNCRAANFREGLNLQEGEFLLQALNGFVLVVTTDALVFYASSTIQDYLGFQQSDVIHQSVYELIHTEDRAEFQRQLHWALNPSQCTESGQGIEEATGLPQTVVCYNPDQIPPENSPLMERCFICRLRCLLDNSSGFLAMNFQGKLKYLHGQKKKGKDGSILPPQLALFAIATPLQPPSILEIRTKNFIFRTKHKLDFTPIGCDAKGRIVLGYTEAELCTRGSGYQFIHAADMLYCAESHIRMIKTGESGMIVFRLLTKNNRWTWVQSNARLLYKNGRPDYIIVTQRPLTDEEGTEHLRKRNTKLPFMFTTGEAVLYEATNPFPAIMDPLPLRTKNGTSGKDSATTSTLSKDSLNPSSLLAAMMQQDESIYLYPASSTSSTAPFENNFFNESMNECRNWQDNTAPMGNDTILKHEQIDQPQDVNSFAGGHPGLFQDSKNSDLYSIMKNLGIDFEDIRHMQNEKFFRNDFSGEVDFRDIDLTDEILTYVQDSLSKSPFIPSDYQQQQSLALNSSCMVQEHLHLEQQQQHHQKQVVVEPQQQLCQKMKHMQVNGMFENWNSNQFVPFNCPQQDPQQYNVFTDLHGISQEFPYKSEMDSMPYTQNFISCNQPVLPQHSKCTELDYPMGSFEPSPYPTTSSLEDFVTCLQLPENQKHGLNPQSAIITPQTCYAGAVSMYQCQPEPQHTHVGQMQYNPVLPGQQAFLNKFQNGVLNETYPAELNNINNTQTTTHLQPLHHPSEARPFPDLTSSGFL
Sequence of Peroxisome proliferator-activated receptor gamma (Homo sapiens) (P37231 whole entry, looked up): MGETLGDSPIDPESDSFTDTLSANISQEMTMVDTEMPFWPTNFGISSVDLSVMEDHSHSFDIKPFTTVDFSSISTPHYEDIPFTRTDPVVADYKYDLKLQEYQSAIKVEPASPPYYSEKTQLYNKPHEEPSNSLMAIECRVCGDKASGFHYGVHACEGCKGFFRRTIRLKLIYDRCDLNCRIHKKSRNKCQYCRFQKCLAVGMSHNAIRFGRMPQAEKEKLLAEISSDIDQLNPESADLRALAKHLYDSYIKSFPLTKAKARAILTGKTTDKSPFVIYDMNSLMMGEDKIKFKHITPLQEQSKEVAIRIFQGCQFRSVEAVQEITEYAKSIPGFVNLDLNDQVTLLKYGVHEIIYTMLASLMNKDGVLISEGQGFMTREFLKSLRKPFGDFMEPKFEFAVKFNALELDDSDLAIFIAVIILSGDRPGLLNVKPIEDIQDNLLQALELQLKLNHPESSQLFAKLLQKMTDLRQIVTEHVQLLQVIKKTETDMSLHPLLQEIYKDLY
Sequence of Estrogen receptor (Homo sapiens) (P03372 whole entry, looked up): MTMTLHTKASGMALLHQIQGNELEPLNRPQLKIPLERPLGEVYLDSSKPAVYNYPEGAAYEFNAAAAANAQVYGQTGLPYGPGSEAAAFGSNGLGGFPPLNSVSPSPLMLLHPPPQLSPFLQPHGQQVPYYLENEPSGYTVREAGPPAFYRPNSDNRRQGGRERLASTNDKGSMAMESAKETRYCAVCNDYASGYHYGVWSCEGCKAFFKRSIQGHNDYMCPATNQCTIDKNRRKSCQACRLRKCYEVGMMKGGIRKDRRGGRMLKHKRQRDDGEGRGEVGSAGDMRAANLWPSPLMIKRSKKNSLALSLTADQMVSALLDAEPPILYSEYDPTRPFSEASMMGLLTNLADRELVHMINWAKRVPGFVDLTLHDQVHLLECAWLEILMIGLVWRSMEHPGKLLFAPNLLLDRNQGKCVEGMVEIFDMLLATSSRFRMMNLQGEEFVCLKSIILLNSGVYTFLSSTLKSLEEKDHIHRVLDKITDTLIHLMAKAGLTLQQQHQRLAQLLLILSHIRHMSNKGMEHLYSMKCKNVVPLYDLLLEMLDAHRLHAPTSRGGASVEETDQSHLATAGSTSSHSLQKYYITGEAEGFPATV

CCCOCCOCCO
inactive: Potency [1] | Potency [2] | outcome [3] | Potency [4] | Potency [5] | Potency [6] | Potency [7] | Potency [8] | Potency [9] | Potency (Aromatase (Homo sapiens)) | Potency [10] | Potency [11] | Potency [12] | Potency [13] | Potency [14] | Potency [15] | Potency [16] | Potency [17]

CC(C)(CCl)c1ccccc1
inactive: Potency [1] | Potency [2] | outcome [3] | Potency [4] | Potency [5] | Potency [6] | Potency [7] | Potency [8] | Potency [9] | Potency (Aromatase (Homo sapiens)) | Potency [10] | Potency [18] | Potency [11] | Potency [14] | Potency [15] | Potency [16]

Brc1cc(-c2ccc(Br)c(Br)c2Br)cc(Br)c1Br
active: Potency [2] 26.9 µM | Potency [18] 8.5 µM
inactive: Potency [1] | outcome [3] | Potency [5] | Potency [6] | Potency [7] | Potency [8] | Potency [9] | Potency (Aromatase (Homo sapiens)) | Potency [10] | Potency [11] | Potency [14] | Potency [16] | Potency [17]

CC1CC(=O)NN=C1c1ccc(NCC(C)(C)NCC(O)COc2cc(Cl)ccc2C#N)cc1 (configuration not stated)
inactive: Potency [1] | Potency [2] | outcome [3] | Potency [5] | Potency [6] | Potency [7] | Potency [8] | Potency [9] | Potency (Aromatase (Homo sapiens)) | Potency [10] | Potency [11] | Potency [14] | Potency [15] | Potency [16] | Potency [19] | Potency [17]
active: Potency [18] 6.68 µM

COc1cc2[nH]c(=O)[nH]c(=O)c2cc1OC
inactive: Potency [1] | Potency [2] | outcome [3] | Potency [4] | Potency [5] | Potency [6] | Potency [8] | Potency [9] | Potency (Aromatase (Homo sapiens)) | Potency [10] | Potency [11] | Potency [12] | Potency [14] | Potency [15] | Potency [16] | Potency [17]

[O]=[Bi]
inactive: activity change, negative = cytotoxic [1] 1.51% [at 8.44 µM] | activity, negative = inhibition [2] -1.71% [at 8.44 µM] | activation [3] -0.257% [at 8.08 µM] | activity, negative = inhibition [4] -6.92% [at 6.71 µM] | activity, negative = cytotoxicity [5] -18.5% [at 6.72 µM] | activation [6] -1.87% [at 6.71 µM] | activity change, negative = inhibition [8] 3.19% [at 8.47 µM] | activity change, negative = cytotoxicity [9] 0.603% [at 8.47 µM] | activity, negative = inhibition (Aromatase (Homo sapiens)) 15.6% [at 8.47 µM] | activity change, negative = cytotoxicity [10] -5.72% [at 8.47 µM] | activation [18] -0.231% [at 8.47 µM] | viability change, negative = cytotoxic [11] -5.07% [at 8.47 µM] | activation [12] -4.02% [at 7.08 µM] | ratio activity, negative = inhibition [13] 6.53% [at 5.95 µM] | activity change, negative = cytotoxicity [14] -1.71% [at 5.95 µM] | activation [15] -9.19% [at 8.36 µM] | viability change, negative = cytotoxic [16] -0.248% [at 8.36 µM] | activity change, negative = cytotoxicity [19] 0.948% [at 5.95 µM]

CCC(=O)OC/C=C/c1ccccc1
inactive: Potency [1] | Potency [2] | outcome [3] | Potency [4] | Potency [5] | Potency [6] | Potency [8] | Potency [9] | Potency (Aromatase (Homo sapiens)) | Potency [10] | Potency [11] | Potency [12] | Potency [13] | Potency [14] | Potency [16] | Potency [19] | Potency [17]
active: Potency [7] 68.6 µM

CCC(Cc1ccccc1)(C(=O)c1ccc(N2CCOCC2)cc1)N(C)C (configuration not stated)
active: Potency [6] 49 µM [inconclusive]
inactive: Potency [1] | Potency [2] | outcome [3] | Potency [4] | Potency [5] | Potency [9] | Potency (Aromatase (Homo sapiens)) | Potency [10] | Potency [12] | Potency [14] | Potency [16] | Potency [19] | Potency [17]
